Consider 28 molecules from PubChem BioAssay (Tox21).

SMILES strings stand for the structures. Where “and” joins values, the source holds several entries; their conditions need not be identical. Equal entries are not always repeated. Results filed as inconclusive are left out. Some compounds were tested as several samples or in several runs, with calls that do not always agree. Calls of active or inactive are those of the source. Unless noted, calls come from the whole dose curve; as a rule, active = well fitted curve in the direction sought with a large enough effect in the repeat runs; inconclusive = weak or mixed curves; inactive = no such curve, though single readings can be large; an effect the other way counts as inactive or inconclusive.

For test [1], the target named is Progesterone receptor (Homo sapiens) (UniProt P06401). The experiment in a line: qHTS assay to identify small molecule agonists of the progesterone receptor (PR) signaling pathway (AID 1346784; calls by dose curve; note: nearly all actives have a fitted effect of over 30% in size; note: potency is the fitted concentration of half-maximal effect). In outline: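 Using charcoal-stripped serum (2%) to limit endogenous steroids, PR-UAS-bla HEK 293T cells received compounds for 16 hr at 37C after 6 hr plating; beta-lactamase FRET fluorescence was recorded following 2 hr substrate loading at room temperature.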
Sequence of Progesterone receptor (Homo sapiens) (P06401 whole entry, looked up): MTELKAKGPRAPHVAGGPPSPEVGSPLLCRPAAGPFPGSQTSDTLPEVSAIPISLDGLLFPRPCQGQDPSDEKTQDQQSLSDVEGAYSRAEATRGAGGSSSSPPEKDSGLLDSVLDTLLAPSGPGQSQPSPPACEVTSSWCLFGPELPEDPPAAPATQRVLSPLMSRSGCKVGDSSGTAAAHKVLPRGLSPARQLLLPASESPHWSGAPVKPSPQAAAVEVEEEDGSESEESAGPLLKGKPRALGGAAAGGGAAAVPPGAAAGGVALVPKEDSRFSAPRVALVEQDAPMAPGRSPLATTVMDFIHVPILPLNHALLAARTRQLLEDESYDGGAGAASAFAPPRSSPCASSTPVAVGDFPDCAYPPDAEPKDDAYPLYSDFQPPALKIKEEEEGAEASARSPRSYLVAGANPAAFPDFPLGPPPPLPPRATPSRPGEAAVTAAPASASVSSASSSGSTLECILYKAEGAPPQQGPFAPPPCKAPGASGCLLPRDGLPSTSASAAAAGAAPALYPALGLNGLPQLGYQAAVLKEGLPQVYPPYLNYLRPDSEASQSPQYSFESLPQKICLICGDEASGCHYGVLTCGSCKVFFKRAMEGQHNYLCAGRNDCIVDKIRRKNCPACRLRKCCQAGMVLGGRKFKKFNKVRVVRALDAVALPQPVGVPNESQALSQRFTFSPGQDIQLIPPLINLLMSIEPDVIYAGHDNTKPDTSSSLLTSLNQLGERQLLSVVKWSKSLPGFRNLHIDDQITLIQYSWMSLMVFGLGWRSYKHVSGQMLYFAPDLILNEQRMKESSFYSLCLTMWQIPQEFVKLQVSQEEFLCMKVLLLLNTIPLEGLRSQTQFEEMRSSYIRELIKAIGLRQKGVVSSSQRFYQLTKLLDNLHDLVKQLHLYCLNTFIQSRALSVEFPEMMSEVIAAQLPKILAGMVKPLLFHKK

Test [2] has the same target. As to the kind of experiment: qHTS assay to identify small molecule antagonists of the progesterone receptor (PR) signaling pathway (AID 1346795; active = well fitted inhibition curve with a large enough effect in the signal ratio in the repeat runs, not every such curve was filed as active; the % refers to the signal ratio; note: potency is the fitted concentration of half-maximal effect). In outline:
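Inhibition of R5020-induced (1 nM final) beta-lactamase reporter signal in PR-UAS-bla HEK293T cells was scored by FRET fluorescence after overnight (16 hr) compound treatment.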

Test [3] in a line: qHTS assay to identify small molecule antagonists of the progesterone receptor (PR) signaling pathway - cell viability counter screen (AID 1346798). Note: nearly all actives have a fitted effect of over 50% in size. Note: potency is the fitted concentration of half-maximal effect. In outline:
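ATP content as viability readout: CellTiter-Glo luminescence, 30 min room temperature, in PR-UAS-bla HEK293T cells after 16 hr compound/R5020 treatment at 37C and 5% CO2.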
(In general: qHTS replaces the single test concentration by a dilution series.)

Test [4] in a line: qHTS assay to identify small molecule agonists of the progesterone receptor (PR) signaling pathway - cell viability counter screen (AID 1346799; calls by dose curve; note: nearly all actives have a fitted effect of over 45% in size; note: potency is the fitted concentration of half-maximal effect). The method, boiled down: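 Cytotoxicity in PR-bla HEK293T cells: 16 h compound, 37C; CellTiter-Glo added post-FRET read; luminescence after 30 min RT.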
Test [5] in a line: qHTS assay to identify small molecule agonists of the TGF-beta/Smad signaling pathway - cell viability counter screen (AID 1346829). Note: nearly all actives have a fitted effect of over 45% in size. Note: potency is the fitted concentration of half-maximal effect. The method, boiled down:
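HEK 293T SBE-bla line, 5 hr compound exposure at 37 C, multiplexed CellTiter-Glo viability read by luminescence.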

The nature of test [6]: qHTS assay to identify small molecule agonists of the TGF-beta/Smad signaling pathway (AID 1346859; active = well fitted activation curve with a large enough effect in the signal ratio in the repeat runs, not every such curve was filed as active; the % refers to the signal ratio; note: series mostly up to about 77 µM). In outline: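 Stable Smad binding element-beta-lactamase HEK 293T cells; 5 hr compound exposure at 37 C under 5% CO2; 2 hr room-temperature substrate step; fluorescence excited at 405 nm, collected at 460 nm and 530 nm.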
A short description of test [7]: Human pregnane X receptor (PXR) small molecule agonists, qHTS cell viability counter screen (AID 1346977). Note: nearly all actives have a fitted effect of over 50% in size. Note: potency is the fitted concentration of half-maximal effect. In outline:
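Readout is CellTiter-Fluor fluorescence from PXR-Luc HepG2 cells. Plated cells rested 5hr, then were treated with compounds for 24hr at 37C and 5% CO2, with reagent present during the last hour.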

Test [8] is described as follows: qHTS assay to identify small molecule antagonists of the TGF-beta/Smad signaling pathway - cell viability counter screen (AID 1346824). Note: nearly all actives have a fitted effect of over 50% in size. Note: potency is the fitted concentration of half-maximal effect. In outline: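 SBE-bla HEK 293T cells, incubated overnight, then compound plus 0.25 ng/mL TGF-beta1 (stock added) for 5 hr at 37 C. Viability was read in the same wells by CellTiter-Glo luminescence after 30 min at room temperature.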

For test [9], the target named is Thyrotropin-releasing hormone receptor (Homo sapiens) (UniProt P34981). As to the kind of experiment: qHTS assay to identify small molecule antagonists of the thyrotropin-releasing hormone receptor (TRHR) signaling pathway (AID 1346877; active = well fitted inhibition curve with a large enough effect in the repeat runs, not every such curve was filed as active; note: potency is the fitted concentration of half-maximal effect). The method, boiled down:
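Antagonism is measured as suppression of the calcium response to 1 nM TRH in TRHR-HEK293 cells that have been dye-loaded for 2 h at 37 °C after overnight plating. Each compound is tested at 15 concentrations in triplicate.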

Test [10] shares this target. The experiment in a line: qHTS assay to identify small molecule agonists of the thyrotropin-releasing hormone receptor (TRHR) signaling pathway (AID 1346891; calls by dose curve; note: potency is the fitted concentration of half-maximal effect;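 for activation: HEK293 cells expressing TRHR with calcium dye readout; series mostly up to about 58 µM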). In outline: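 In 1536-format, 1500 TRHR-Hek293 cells per well grew 18 h, took up calcium dye for 2 h at 37 °C, received compound, and were read kinetically; 15-point titrations, triplicates.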

Sequence of Thyrotropin-releasing hormone receptor (Homo sapiens) (P34981 whole entry, looked up): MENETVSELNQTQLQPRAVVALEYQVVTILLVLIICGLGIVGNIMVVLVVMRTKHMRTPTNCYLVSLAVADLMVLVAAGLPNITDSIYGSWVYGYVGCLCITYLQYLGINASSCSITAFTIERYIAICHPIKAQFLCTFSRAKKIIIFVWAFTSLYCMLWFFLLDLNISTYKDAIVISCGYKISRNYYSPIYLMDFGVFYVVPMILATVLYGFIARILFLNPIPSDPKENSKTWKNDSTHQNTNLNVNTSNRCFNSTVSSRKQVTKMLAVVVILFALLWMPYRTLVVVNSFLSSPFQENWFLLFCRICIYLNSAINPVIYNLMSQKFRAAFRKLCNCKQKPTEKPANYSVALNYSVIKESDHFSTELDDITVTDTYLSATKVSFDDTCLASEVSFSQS

For the molecule `CCCCc1ccccc1`, the Potency result in [1], in test [2], in test [3], in [4], in test [5] and in test [7] was “inactive” each time. Also, the call in [6] was inactive.
Regarding `CN=C=O`, the Potency entry in test [1], in [2], in test [3], in test [4], in [8] and in [5] was “inactive” in each case. Further, the Potency result in test [7] is “inactive”. The molecule was called inactive in test [6].
As to `S=C=NCCc1ccccc1`, the Potency result in [1], in [8] and in [5] was “inactive” each time. Moreover, the Potency was 19.4 µM (active) in test [2] and 21.7 µM (active) in test [3]. For the same molecule, the result in test [6] was inactive.
In the case of `CC[N+]1(CC)CCC(OC(=O)C(O)(c2ccccc2)c2ccccc2)C1` (stereo not drawn), the Potency result in [1], in test [2], in test [3], in test [8], in [5] and in test [9] was “inactive” throughout. Further, the Potency entry in test [10] and in test [7] was “inactive” throughout. Besides, in test [6], the result was inactive.
With `COc1ccc2c(c1OC)C(=O)O[C@@H]2[C@H]1c2cc3c(cc2CCN1C)OCO3`, the Potency result in test [1], in test [2], in [3], in test [8], in [5] and in test [9] was “inactive” in each case. The Potency entry in [10] was “inactive”. The molecule was classed as inactive in [6].
As to `O=C(O)CCCCCCNC1c2ccccc2CCc2ccccc21`, the Potency entry in test [1], in test [2], in [3], in [4], in test [8] and in [5] was “inactive” in each case. Moreover, the Potency entry in [7] is “inactive”. For the same molecule, the call in test [6] was inactive.
For `CCCCN(CCCC)C(=S)[S-].CCCCN(CCCC)C(=S)[S-].[Ni+2]`, the Potency result in test [1], in [2], in test [3], in [4], in test [8] and in test [7] was “inactive” throughout. Moreover, in test [6], the molecule was classed as inactive.
Consider `O=C(O)[C@H](O)[C@@H](O)C(=O)O`, for which the Potency result in test [1], in test [2], in test [3], in test [4], in [5] and in test [9] was “inactive” each time. Further, the Potency entry in test [10] and in test [7] was “inactive” each time. In addition, the molecule was classed as inactive in test [6].
Consider `CCN(CC)C(=S)S`, for which the Potency result in test [1] and in [8] was “inactive” in each case. For the same molecule, the Potency is 49 µM (active) and 6.82 µM (active) and 13.7 µM (active) in test [2]; 61.6 µM (active) and 7.65 µM (active) and 17.2 µM (active) in [3]; 17.1 µM (active) and inactive in [4]; 28.2 µM (active) and inactive in test [7]. Besides, in test [6], the molecule was classed as inactive.
For the molecule `CC(=O)[O-].CC(=O)[O-].O.O.[Zn+2]`, the Potency result in [1], in test [2], in test [3], in [4], in test [8] and in test [5] was “inactive” each time. In addition, the Potency entry in test [7] is “inactive”. Further, the molecule was called inactive in test [6].
As to `COc1c2c(cc3c1OCO3)CCN(C)C2`, the Potency entry in test [1], in test [2], in test [3], in [4], in [5] and in test [9] was “inactive” each time. In addition, the Potency result in test [10] and in test [7] was “inactive” each time. The molecule was called inactive in [6].
Regarding `O=[N+]([O-])c1cccc2cccc([N+](=O)[O-])c12`, the Potency entry in [1], in [3], in test [8], in [5], in [9] and in test [10] was “inactive” each time. For the same molecule, the Potency in test [2] was 27.4 µM (active). The call in test [6] was inactive.
Turning to `CCCCN(CCCC)C(=S)S`, the Potency entry in test [1], in test [2], in test [3], in test [4], in [8] and in test [7] was “inactive” in each case. In addition, in [6], the result was inactive.
For the molecule `CC1CCCC1`, in test [1], the Potency is 53.6 µM (active). Moreover, the Potency entry in test [2], in test [3], in test [4], in [8], in [5] and in test [9] was “inactive” each time. Further, the Potency result in [10] and in test [7] was “inactive” in each case.
Take `CCOP(=O)(OCC)Oc1cc(C)nc(C(C)C)n1`: the Potency entry in test [1], in test [2], in test [3], in [4], in [9] and in [10] was “inactive” in each case. For the same molecule, the Potency entry in [7] is “inactive”. In addition, the molecule was called inactive in [6].
In the case of `O=NN(CCO)CCO`, the Potency entry in test [1], in [2], in [3], in test [4], in test [8] and in test [7] was “inactive” in each case. The call in test [6] was inactive.
`Oc1cc(Cl)c(Cl)c(Cl)c1Cl`: the Potency result in [1], in [3], in test [4], in [5], in [9] and in [10] was “inactive” in each case. Besides, the results for the Potency in test [2] and in test [7] were 21.2 µM (active) and 29.9 µM (active), respectively.
On to `O=c1c2ccccc2c(=O)c2c1cc(Cl)c1[nH]c3c([nH]c12)c(Cl)cc1c(=O)c2ccccc2c(=O)c13`, for which the Potency result in test [1], in [2], in [3], in test [4], in test [8] and in test [9] was “inactive” throughout. The Potency result in test [10] and in [7] was “inactive” in each case. Besides, the molecule was called inactive in [6].
In the case of `Nc1cc(Cl)ccc1Cl`, the Potency result in test [1], in test [2], in test [3], in test [4], in test [5] and in [9] was “inactive” throughout. In addition, the Potency result in test [10] and in test [7] was “inactive” throughout. Besides, the outcome in test [6] was inactive.
In the case of `Cc1ccc(C)c2ccccc12`, the Potency entry in test [1], in [2], in [3], in test [4], in test [5] and in test [9] was “inactive” throughout. For the same molecule, the Potency result in test [10] and in test [7] was “inactive” throughout. Moreover, the result in test [6] was inactive.
As for `CC(C)(C)c1ccc(OP(=O)(Oc2ccccc2)Oc2ccccc2)cc1`, the Potency result in test [1], in test [3], in test [8], in test [5], in [9] and in test [10] was “inactive” each time. Moreover, the Potency in test [2] was 21.8 µM (active). The outcome in test [6] was inactive.
In the case of `ClC1=C(Cl)[C@]2(Cl)[C@H]3[C@H]([C@@H]4C=C[C@H]3C4)[C@@]1(Cl)C2(Cl)Cl`, the Potency result in test [1], in test [3], in [4], in test [9], in test [10] and in test [7] was “inactive” in each case. Moreover, the Potency in test [2] was 21.7 µM (active); in test [5] it was “inactive and 49 µM (active)”. Further, in test [6], the outcome was inactive.
`c1ccc(N=NNc2ccccc2)cc1`: the Potency result in [1], in test [3], in test [4], in [8], in [9] and in [10] was “inactive” each time. In [2], the Potency is 56.4 µM (active) and 48.6 µM (active). In addition, the call in test [6] was inactive.
In the case of `O=C1C(Cl)=C(Cl)C(=O)C(Cl)=C1Cl`, the Potency entry in [1], in [2], in test [3], in [4], in test [5] and in [9] was “inactive” each time. In test [10], the Potency result was “inactive”.
`O=C(CCCCl)c1ccc(F)cc1`: the Potency entry in test [1], in test [2], in test [3], in test [4], in test [8] and in [5] was “inactive” in each case. Also, the Potency result in [7] is “inactive”. For the same molecule, the result in test [6] was inactive.
Regarding `CC(=O)[O][Sn]([c]1ccccc1)([c]1ccccc1)[c]1ccccc1`, in test [1], the Potency result was “inactive”. The Potency in test [2] is 0.0486 µM (active); in test [3] it was 0.273 µM (active); in [4] it was 433 nM (active); in test [8], 1.95 µM (active); in test [5], 1.74 µM (active); in test [9], 2.69 µM (active). In addition, the values for the Potency in [10] and in [7] were 4.9 µM (active) and 0.306 µM (active), respectively.
As for `CC(=O)[O-].CC(=O)[O-].O.O.O.[Pb+2]`, the Potency result in test [1], in test [2], in [3], in test [4], in [5] and in test [7] was “inactive” throughout. In addition, the outcome in test [6] was inactive.
Regarding `CCCN`, the Potency entry in [1], in test [2], in test [3], in test [4], in [8] and in test [7] was “inactive” in each case. Besides, in test [6], the result was inactive.
